Bioassay records from PubChem BioAssay.
BRCA1 expr act = activators of BRCA1 expression; Potency, µM (highest dose often 46.1 µM), for inactives: at the top dose activation, hits mostly activators; 380,000 compounds, 1.1% hits; MCF7-BRCA1-FFLuc reporter, luminescence, 48 h; response scale: scaled: vehicle 0%, 10 µM genistein 100%; further: potency means the concentration at half of the fitted maximal effect; nearly all actives have a fitted effect of over 80% in size
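Cells: MCF7-BRCA1-FFLuc, 2000/well. Exposure: 48 h, 37 °C, 5% CO2. Read: luminescence, 15 min post-substrate. Controls: genistein 10 microM (maximal activation), DMSO (neutral).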
Gal4-VP16 FLuc = counter-screen for ROR gamma inhibitors: Gal4-VP16 reporter; Potency, µM (top dose mostly 53.6 µM), for inactives: top-dose activity, negative = inhibition, usual class: inhibitors; AID 2546; 310,000 compounds, 3.5% hits; Drosophila S2 Gal4-VP16 UAS-luciferase, luminescence, 20 h;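 further: Gal4-VP16 expression switched on by copper sulfate through the metallothionein promoter; potency means the concentration at half of the fitted maximal effect; on the % scale 0 is the no-effect control and ±100 the full control effect; nearly all actives have a fitted effect of over 50% in size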
ELG1 repair inh = blocks ELG1-dependent DNA repair in HEK293T cells. HEK293T ELG1-luciferase reporter, luminescence, 16 h; DNA damage induced by 5-fluorouridine. Potency, µM (highest dose often 46.1 µM), for inactives: at the highest dose activity change, negative = inhibition, most hits filed as inhibitors. 330,000 compounds, 2.3% hits; further: potency means the concentration at half of the fitted maximal effect; on the % scale 0 is the no-effect control and ±100 the full control effect; nearly all actives have a fitted effect of over 55% in size
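Luminescence from the luciferase reporter, measured 30 min after ONE-Glo reagent at room temperature, was the read-out. Beforehand, 2,000 cells per well were exposed for 16 hr at 37 °C to 5-fluorouridine together with compound or vehicle.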
p53 reactivation = re-activators of mutant p53. H1299 p53-A138V BP100-luciferase reporter, luminescence, 24 h. Potency, µM (top dose mostly 92.2 µM), for the others: top-dose activity change, positive = activation, hits mostly activators. 320,000 compounds, 0.063% hits; further: potency means the concentration at half of the fitted maximal effect; % of control where 0% means no effect; nearly all actives have a fitted effect of over 45% in size
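p53-null H1299 cells stably carrying temperature-sensitive p53-A138V and a BP100-luciferase reporter were pinned with compounds (4-point, 1:5 series) and held 24 hrs at 37 deg C. Luminescence was read 10 min after detection reagent.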
Giardia killer = Giardia lamblia killing. Giardia lamblia trophozoite viability. activity change, % at 7.66 µM, hits read low. 340,000 compounds, 0.15% hits. AID 540267; in the data active means activity change below about -80%; inconclusive means between about -30% and that limit;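 further: parasites exposed to compound for two days anaerobically before the ATP read; on the % scale 0 is the no-effect control and ±100 the full control effect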
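Giardia trophozoites, 100 cells per well, were exposed to compounds for 48 hrs at 37 deg C under anaerobic conditions; viability was then read as ATP content by bioluminescence after 15-30 min at room temperature.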
RORgamma inh = inhibitors of mouse ROR gamma transcriptional activity; 310,000 compounds, 5.4% hits; Drosophila S2 Gal4-RORgamma UAS-luciferase reporter, 20 h; Potency, µM (series often up to 53.6 µM), for the others: at the highest dose activity change, negative = inhibition, most hits filed as inhibitors; P51450; further: potency means the concentration at half of the fitted maximal effect; on the % scale 0 is the no-effect control and ±100 the full control effect; nearly all actives have a fitted effect of over 60% in size
Target sequence (P51450 whole entry, looked up, the tested form may be a part): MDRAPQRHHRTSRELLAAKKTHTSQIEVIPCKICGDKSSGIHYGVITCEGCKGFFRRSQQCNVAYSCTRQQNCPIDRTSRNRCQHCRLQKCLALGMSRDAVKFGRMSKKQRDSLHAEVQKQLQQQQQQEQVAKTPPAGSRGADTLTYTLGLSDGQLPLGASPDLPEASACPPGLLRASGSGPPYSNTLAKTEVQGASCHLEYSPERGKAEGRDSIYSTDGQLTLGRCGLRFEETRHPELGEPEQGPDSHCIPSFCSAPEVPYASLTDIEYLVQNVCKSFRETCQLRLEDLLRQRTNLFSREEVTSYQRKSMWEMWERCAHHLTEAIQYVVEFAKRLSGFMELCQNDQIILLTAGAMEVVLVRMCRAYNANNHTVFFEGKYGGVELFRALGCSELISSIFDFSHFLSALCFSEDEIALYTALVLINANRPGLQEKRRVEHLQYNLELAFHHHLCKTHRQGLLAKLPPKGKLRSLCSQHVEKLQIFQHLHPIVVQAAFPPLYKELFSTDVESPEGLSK
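In this cell-based reporter format, copper sulfate (700 uM final) drives Gal4–ROR gamma fusion expression from a metallothionein promoter in Drosophila Schneider cells; compounds preincubated 1 hr, reporter read after 20 hr at ambient temperature.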
Starred values were filed as active, the others as inactive; u = inconclusive; x = not tested or not shown; [ ] = remark or other dose. Shown are actives, neighbours in structure and some others; about 7.6% of the full set was active somewhere. Unless noted, the call rests on the fitted dose curve; in most records, active means well fitted curve in the direction sought with a large enough effect; inconclusive means small, poorly fitted or top-dose-only effect, or another doubt; inactive means no such curve, though single readings can be large; an effect the other way counts as inactive or inconclusive.

SMILES	BRCA1 expr act	Gal4-VP16 FLuc	ELG1 repair inh	p53 reactivation	Giardia killer	RORgamma inh
CC(NC(=O)c1ccc(S(C)(=O)=O)cc1)c1cccc2ccccc12 (stereo not given)	2%	-6%	1%	-3%	-9	-25%
C[C@H](CO)N1C[C@H](C)[C@H](CN(C)S(=O)(=O)c2ccccc2)OCc2cnnn2CCCC1=O	7%	x	x	x	x	x
COC(=O)c1ccc(CO/N=C(\NC(C)=O)c2nonc2NC(C)=O)cc1	1%	11%	17%	14%	7	-28%
CCc1ccc(OCCCCCn2ccnc2)cc1	0%	u	3%	x	1	11µM*
Cc1cc(NC(=O)Cn2cnc3c(nnn3-c3cccc(F)c3)c2=O)no1	-49%	2%	1%	-3%	28	-19%
COc1ccc(CN2C(=O)c3ccccc3C2c2nnnn2Cc2ccccc2)cc1 (stereo not given)	10%	x	x	x	x	x
O=C(CCCOc1ccc(Cl)cc1Cl)N/N=C/c1ccccc1	-29%	u	9%	10%	7	-17%
Cc1ccc(Cl)cc1NS(=O)(=O)c1ccccc1	-17%	x	x	x	-6	x
CCC(=O)Nc1cccc(NC(=S)NC(=O)c2ccc(C)cc2)c1	u	7%	u	9%	-24	-11%
CC(=O)c1cccc(NC(=S)NC(=O)c2ccc(Br)cc2)c1	u	10µM*	u	u	0	5.6µM*
COc1cc(-c2cc(-c3ccc(O)cc3)nc(N)c2C#N)ccc1O	-82%	0%	u	-3%	0	2%
CCC(C)[C@H](NC(=O)NCc1ccc(F)cc1)C(=O)O (stereo not given in full)	0%	0%	u	-1%	15	-10%
Nc1cc(Cl)ccc1C(=O)OCC(=O)NC(=O)NCc1ccccc1	-12%	-14%	5%	1%	-22	-2%
CN(C)CCCOC(=O)c1ccc(Br)cc1	2%	3%	6%	4%	-13	-16%
CCC(=O)NC(=S)N1CCN(c2ccc([N+](=O)[O-])cc2Cl)CC1	-19%	16µM*	u	0%	-1	4µM*
Cc1ccc(OCCOC(=O)Cn2nc(C)c([N+](=O)[O-])c2C)cc1	-10%	-13%	0%	-3%	1	4%
Cc1cnc(C(=O)Nc2cccc3cccnc23)cn1	-85%	0.2µM*	10%	12%	-4	0.079µM*
CCN1C(=O)/C(=C/c2ccc(C)o2)N(C)C1=S	0%	13µM*	u	u	-5	u
CCc1ccc(-n2c(Cc3ccccc3)n[nH]c2=S)cc1	-42%	u	0%	-1%	16	2µM*
CCC1=NN(C(=O)c2ccc(C)cc2)C(O)(c2ccc(Br)cc2)C1 (stereo not given)	-28%	13µM*	5%	8%	10	u
O=S(=O)(Nc1nc2ccccc2nc1NCc1ccco1)c1ccccc1	-35%	5%	-13%	-4%	-2	20%
CC(C)CC(N)c1csc(Nc2ccc(C(=O)NCCCO)cn2)n1 (stereo not given)	7%	x	x	x	x	x
CCC(=O)N1CCc2cc(S(=O)(=O)CCC(=O)Nc3ccc(F)c(F)c3)ccc21	9%	-8%	-18%	-1%	-6	1%
CCOc1cccc(-c2c(C(=O)N/N=C/c3ccsc3)nnn2-c2nonc2N)c1	10%	25µM*	-4%	-3%	-12	11µM*
CCOc1ccc(NC(=O)N(C2CCCCCC2)C2CCN(C(C)=O)CC2)cc1	3%	0%	9%	-2%	-5	-1%
SMILES	BRCA1 expr act	Gal4-VP16 FLuc	ELG1 repair inh	p53 reactivation	Giardia killer	RORgamma inh
Cc1ccc(O)c(C(=O)c2cnn(-c3ccccc3)c2)c1	58%	6%	u	u	4	33%
CCC(=O)c1ccc(Oc2nc3c(c(=O)n(C)c(=O)n3C)n2CC)cc1	21%	-2%	15µM*	3%	-3	16%
FC(F)Oc1ccc(NC(=S)NCc2nc3ccccc3[nH]2)cc1	-33%	-21%	-13%	14%	0	-43%
Cc1ccc(-c2nnc(NC(=O)Cc3ccc(F)cc3)o2)c(C)c1	8%	1.3µM*	2%	10%	12	1.4µM*
COc1ccc(C2=NN3C(C2)c2ccccc2OC3c2cccs2)cc1 (stereo not given)	10µM*	u	u	14%	-23	u
Cc1ccc2oc(-c3ccc(C)c(NC(=S)NC(=O)c4cccs4)c3)nc2c1	-9%	7.1µM*	u	x	-16	7.1µM*
Cc1ccc(/C=N/NC(=O)c2ccncc2)s1	6%	u	1%	2%	-5	7.1µM*
CCN(CC)c1ccc(/C=C(\C#N)c2ccccn2)cc1	u	7.1µM*	u	x	u	6.3µM*
C=C1CCC[C@]2(C)C[C@H]3OC(=O)C(CNCC(OC)OC)[C@H]3CC12 (stereo not given in full)	-36%	-15%	-2%	-1%	11	3%
Cc1cc(C)c(COc2ccc(/C=N/n3c(C)n[nH]c3=S)cc2)c(C)c1	-3%	7.1µM*	-5%	9%	15	2.8µM*
COc1cnc(-c2ccccn2)nc1Oc1cccc(C(F)(F)F)c1	x	11µM*	-16%	-1%	x	6.3µM*
COCCNC(=O)COC(=O)c1ccc(OCC(=O)Nc2ccccc2OC)c(OC)c1	31%	5%	u	0%	-22	34%
O=C(NC(=S)Nc1ccc(N2CCOCC2)cc1)c1cccc([N+](=O)[O-])c1	-6%	2.8µM*	-9%	9%	-6	2.2µM*
CC(=O)Nc1nn(C)c2nc3ccc(C)cc3cc12	-1%	3%	10%	-6%	-24	-3%
CCCCc1nnc(NC(=O)c2oc3ccc(OC)cc3c2C)s1	63%	x	u	12%	35	x
CCOCCCNc1ncnc2c1[nH]c1ccccc12	1%	u	15µM*	-25%	8	15%
Cc1ccc(NC(=O)c2ccc(F)cc2F)cc1	u	x	x	x	-13	x
